Source: PubChem BioAssay (EPA / NIEHS)
“And” between values parts separate entries of the source, which are not always exact repeats. Equal values may be shown once. More than one record can exist for a structure, and the calls need not agree. The source made the active and inactive calls. How the source made its calls: active means hit-call score of the fitted dose curve at least 0.9, where 1 is the maximum; inactive means score below 0.9.

How the values were obtained:
[1] = BSK_CASM3C_SRB: Viability Assessment in the BioMAP Diversity Plus: CASM3C Assay (AID 2283050); settings: primary human coronary artery smooth muscle cells;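 further: total protein by SRB staining as cytotoxicity measure in parallel cultures; cells exposed to compound for 24 h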
[2] = read-out: Thrombomodulin, THBD (gene 7056); test: BSK_CASM3C_Thrombomodulin: BioMAP Diversity Plus: CASM3C Assay for Thrombomodulin Biomarker Activity (AID 2283051); settings: primary human coronary artery smooth muscle cells; actives raise or lower the signal;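 further: thrombomodulin protein level measured by ELISA 24 h after dosing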
[3] = read-out: Tissue Factor, F3 (gene 2152); test: BSK_CASM3C_TissueFactor: BioMAP Diversity Plus: CASM3C Assay for Tissue Factor Biomarker Activity (AID 2283052); settings: primary human coronary artery smooth muscle cells; actives raise or lower the signal;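 further: cell surface tissue factor protein level read by ELISA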
[4] = read-out: Interferon-gamma inducible Protein 10 (IP10), CXCL10 (gene 3627); test: BSK_hDFCGF_IP10: BioMAP Diversity Plus: hDFCGF Assay for Interferon-gamma inducible Protein 10 (IP10) Biomarker Activity (AID 2283053); settings: primary human foreskin fibroblasts; actives raise or lower the signal
In short: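 Cells: human dermal foreskin fibroblasts. Exposure: 24 h post-dosing. Detection: IP-10 ELISA, with values expressed against DMSO controls and fitted in both directions.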

[5] = read-out: Urokinase-type plasminogen activator receptor (uPAR), PLAUR (gene 5329); test: BSK_CASM3C_uPAR: BioMAP Diversity Plus: CASM3C Assay for Urokinase-type plasminogen activator receptor (uPAR) Biomarker Activity (AID 2283054); settings: primary human coronary artery smooth muscle cells; actives raise or lower the signal;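 further: cell-surface uPAR protein level quantified by ELISA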
[6] = read-out: Vascular cell adhesion molecule 1 (VCAM1), VCAM1 (gene 7412); test: BSK_CASM3C_VCAM1: BioMAP Diversity Plus: CASM3C Assay for Vascular cell adhesion molecule 1 (VCAM1) Biomarker Activity (AID 2283055); settings: primary human coronary artery smooth muscle cells; actives raise or lower the signal;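 further: VCAM-1 protein level quantified by ELISA on the cells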
[7] = read-out: Collagen III, COL3A1 (gene 1281); test: BSK_hDFCGF_CollagenIII: BioMAP Diversity Plus: hDFCGF Assay for Collagen III Biomarker Activity (AID 2283056); settings: primary human foreskin fibroblasts; actives raise or lower the signal
In short: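 ELISA readout of Collagen III in human dermal (foreskin) fibroblasts, taken 24 h post-treatment. Gain or loss relative to DMSO vehicle fitted in both directions.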

[8] = read-out: Interleukin-8 (IL8), CXCL8 (gene 3576); test: BSK_hDFCGF_IL8: BioMAP Diversity Plus: hDFCGF Assay for Interleukin-8 (IL8) Biomarker Activity (AID 2283058); settings: primary human foreskin fibroblasts; actives raise or lower the signal
In short: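 IL-8 levels read by ELISA at 24 hours after dosing human skin fibroblast cultures. Parallel SRB staining assessed overt cytotoxicity, and gain or loss of signal was fitted against DMSO control.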

[9] = BSK_hDFCGF_Proliferation: Cell Proliferation Assessment in the BioMAP Diversity Plus: hDFCGF Assay (AID 2283059); settings: primary human foreskin fibroblasts;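 further: curves fitted for both rise and fall of signal versus DMSO baseline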
In short: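 Steps: dose primary human dermal fibroblasts (foreskin); […] fix in 10% TCA; stain with 0.1% SRB; read 560 nm; fit gain or loss of signal against DMSO.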

[10] = read-out: Epidermal growth factor receptor (EGFR), EGFR (gene 1956); test: BSK_hDFCGF_EGFR: BioMAP Diversity Plus: hDFCGF Assay for Epidermal growth factor receptor (EGFR) Biomarker Activity (AID 2283057); settings: primary human foreskin fibroblasts; actives raise or lower the signal
In short: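 Dosing human primary skin fibroblasts, then measuring surface EGFR by ELISA at 24 h, gives the endpoint; gains and losses relative to DMSO were fitted in both directions.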

Measured: AC50

ClC1=C(Cl)[C@]2(Cl)[C@@H]3[C@@H](Cl)[C@H]4O[C@H]4[C@@H]3C1(Cl)C2(Cl)Cl
active: [9] 5.9 µM
not listed: [10]
inactive: all other assays above

CCSC(=O)N(CC)C1CCCCC1
inactive: all assays above

C[C@]12CCC(=O)C=C1CC[C@@H]1[C@@H]2CC[C@@]2(C)[C@H]1CC[C@]2(C)O
inactive: all assays above

Sc1ccccc1
inactive: all assays above

CCCCCCOC(=O)c1ccccc1C(=O)OCCCCCC
active: [2] 17.5 µM | [7] 7.56 µM | [9] 11.2 µM
inactive: all other assays above

NS(=O)(=O)C(F)(F)C(F)(F)C(F)(F)C(F)(F)C(F)(F)C(F)(F)C(F)(F)C(F)(F)F
inactive: [3] | [5] | [6] | [10]
active: [1] 31.8 µM and 45.5 µM and 49.3 µM | [2] 26 µM and 34.6 µM and 37.3 µM | [4] 20 µM and 9.33 µM and 8.26 µM | [5] 46.6 µM and 42.5 µM | [6] 11.4 µM and 16.7 µM | [7] 12.6 µM and 10.8 µM and 9.02 µM | [8] 37.5 µM and 22.2 µM and 34 µM | [9] 12.2 µM and 18.3 µM and 19.5 µM

O=S(=O)(O)C(F)(F)C(F)(F)C(F)(F)C(F)(F)C(F)(F)C(F)(F)F
inactive: all assays above

Oc1ccc(Cl)cc1Cl
inactive: all assays above

C=CC(N)=O
inactive: all assays above

Oc1ccc(C(c2ccc(O)cc2)(C(F)(F)F)C(F)(F)F)cc1
active: [1] 27.9 µM | [2] 29.2 µM | [4] 16.6 µM | [6] 31 µM | [7] 13.1 µM | [8] 30.6 µM | [9] 12.4 µM
inactive: [3] | [5] | [10]

Cc1ccc(O)c(C)c1
active: [9] 12.4 µM
not listed: [10]
inactive: all other assays above

CN(C)CCO
inactive: all assays above

CC#Cc1cc(C)nc(Nc2ccccc2)n1
inactive: all assays above

ClC(Cl)=C(c1ccc(Cl)cc1)c1ccc(Cl)cc1
active: [2] 20 µM | [4] 26.4 µM | [7] 24.5 µM | [8] 30 µM | [9] 5.36 µM
inactive: all other assays above

Oc1c(Cl)c(Cl)c(Cl)c(Cl)c1Cl
active: [1] 29.6 µM | [3] 34.9 µM | [4] 10.2 µM and 13.1 µM | [5] 20 µM | [6] 20 µM | [7] 2.34 µM and 2.57 µM | [9] 3.11 µM and 8.24 µM
inactive: [1] | [2] | [3] | [5] | [10] | [8]

Cc1cc2c3c(c1)C(c1ccccc1)=N[C@@H](NC(=O)c1ccncc1)C(=O)N3CC2
active: [9] 11.5 µM
inactive: all other assays above

O=C(O)C(F)(F)C(F)(F)C(F)(F)C(F)(F)C(F)(F)C(F)(F)C(F)(F)C(F)(F)C(F)(F)F
active: [4] 28.5 µM and 29.1 µM and 32.8 µM | [6] 41.3 µM and 30 µM | [7] 29.7 µM and 30 µM | [8] 36.9 µM and 57.3 µM and 55.1 µM | [9] 13.5 µM and 16.5 µM and 17.1 µM
inactive: [1] | [2] | [3] | [5] | [6]

CC(C)C(=O)OCC(C)(C)C(OC(=O)C(C)C)C(C)C (stereo not given)
active: [9] 34.4 µM
inactive: all other assays above

CCC(C)(CC)c1cc(NC(=O)c2c(OC)cccc2OC)on1
not listed: [10]
inactive: all other assays above

CCNc1nc(NC(C)C)nc(SC)n1
active: [4] 30.4 µM
inactive: all other assays above

c1ccc(-c2ccccc2)cc1
inactive: all assays above

O=C(O)C(F)(F)C(F)(F)C(F)(F)C(F)(F)C(F)(F)C(F)(F)C(F)(F)C(F)(F)F
inactive: [1] | [2] | [3] | [4] | [5] | [6] | [7] | [10] | [8]
active: [3] 7.84 µM | [4] 32.4 µM and 43.4 µM | [7] 7.13 µM | [9] 34.2 µM and 20.8 µM and 46.7 µM

CCCN(CCC)N=O
inactive: all assays above

CCOP(=S)(OCC)SCSC(C)(C)C
inactive: all assays above

CO/C=C(/C(=O)OC)c1ccccc1COc1cccc(C(F)(F)F)n1
active: [7] 1.75 µM | [9] 4.78 µM
inactive: all other assays above

COc1ccc(O)c(C(C)(C)C)c1
active: [7] 3.97 µM and 8.37 µM
inactive: [1] | [2] | [3] | [4] | [5] | [6] | [7] | [10] | [8] | [9]

Cc1cccc(C)c1N
inactive: all assays above

Cc1ccccc1CO[C@@H]1C[C@@]2(C(C)C)CC[C@]1(C)O2
not listed: [10]
inactive: all other assays above

Cc1ccccc1O
inactive: all assays above

C[C@]12CCC(=O)C=C1CC[C@@H]1[C@@H]2CC[C@]2(C)C(=O)CC[C@@H]12
active: [9] 13.2 µM
inactive: all other assays above
